# From PubChem BioAssay
# rCAG RNA binder: binders of r(CAG) RNA repeats, primary screen, biochemical, fluorescence; r(CAG) RNA repeat, TO-PRO-1 dye displacement fluorescence; inhibition, % at 3 µM; 1.3% of 370,000 active; AID 651821, 2012;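 active = inhibition above the plate cutoff, the mean of all test compounds on that plate plus 3 SD, cut at about 35% in these data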;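 also: 0% = DMSO alone and 100% = 100 µM mitoxantrone as full dye displacement; higher means more dye released from RNA so lower well fluorescence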
# Myeloid diff MLP: induction of myeloid progenitor differentiation, primary screen, cell-based, flow cytometry, MLPCN library | ER-HoxA9 myeloid progenitors, lysozyme-GFP differentiation | calls only at 10 µM | 1% of 360,000 active;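 active = normalized GFP-positive differentiation at or above the plate's own cutoff, the solvent-only control mean plus 3 SD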;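 also: cells exposed to compound for four days before flow analysis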
# NR3A LBD binder: binders of NR3A ligand-binding domain, primary screen, biophysical, differential scanning fluorimetry, uHTS; Glutamate receptor ionotropic, NMDA 3A (GRIN3A) ligand-binding domain; NR3A LBD differential scanning fluorimetry, Tm shift; 0% = protein alone, 100% = glycine-bound protein; Tm shift relative to glycine control, % at 25 µM; 2.5% of 340,000 active; AID 1259313, 2017;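 active = melting temperature shift of at least 10% of the positive control shift, at one fixed dose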
# FAS-TE inh: FAS thioesterase domain inhibitors, primary screen, biochemical, fluorescence intensity, uHTS. inhibition, % at 15 µM. recombinant FAS-TE, OMFH fluorogenic substrate, fluorescence endpoint. Fatty acid synthase (Homo sapiens), P49327. AID 602261, 2012. 0.67% of 360,000 active;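 active = compounds whose normalised, plate-corrected inhibition of enzyme fluorescence in the single-dose primary screen is 50% or more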;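 also: 0% = DMSO with enzyme and 100% = substrate without enzyme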
# MPTP inh: mitochondrial permeability transition pore inhibitors, primary screen, biochemical, isolated mouse mitochondria, absorbance | Ca2+ swelling absorbance, 30 min | inhibition, % at 10 µM | 1.4% of 360,000 active | AID 602449, 2012;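 active = inhibition of 50% or more, scaled per plate between neutral and stimulator controls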;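 also: 0% = DMSO wells given calcium and 100% = 1 mM EGTA wells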
# The depositor's hits bear a star; i = inactive; ? = inconclusive; . = no result given; + = active, no number. An excerpt weighted towards active compounds, which were near 5.7% of everything screened.
SMILES,rCAG RNA binder,Myeloid diff MLP,NR3A LBD binder,FAS-TE inh,MPTP inh
O=C1CSC(=Nc2cc(Cl)ccc2Cl)N1,.,i,11*,-7,-2
O=C(Cn1sc2ccccc2c1=O)NC12CC3CC(CC(C3)C1)C2,.,i,3,-13,21
c1ccc2c(-c3nc(C4CCCCC4)no3)cc(-c3ccncc3)nc2c1,.,i,15*,13,6
COc1nc(OC)nc(N2CCC(C(=O)NCc3cccc(OC)c3OC)CC2)n1,-1,.,.,.,.
CSc1ccc(S(=O)(=O)Nc2ccc3c(c2)OCCO3)cc1,5,+,-4,14,6
COC(=O)c1cc2c(c3c4cc(OC)ccc4n(S(C)(=O)=O)c13)C(=O)N(C)C2,17,.,.,.,.
CC(C)c1cc(C(=O)NCCc2cccs2)c(N)s1,14,i,.,.,2
Clc1ccc2nnc(Cl)n2n1,0,+,1,-4,-2
CCOc1ccc(C2=CC(=O)C[C@H](c3ccc(OC)cc3)C2)cc1,2,i,-1,24,0
COc1ccc(-c2nc(-c3ccc(NC(=O)c4ccncc4)cc3)no2)cc1OC,.,?,12*,-3,19
CCOC(=O)C1=C(C)N=c2s/c(=C\c3ccc(OCC(=O)O)cc3)c(=O)n2C1c1ccccc1OC (stereo not given),31,i,3,-2,1
COCCN1C(=O)/C(=C/c2ccc(N3CCCC3)cc2)SC1=S,-8,+,3,-81,6
COc1ccccc1OCCNc1ccc(S(=O)(=O)N2CCCC2)cn1,-10,i,1,-6,-2
COc1ccccc1N1CCN(C(CNS(C)(=O)=O)c2cccnc2)CC1 (stereo not given),0,i,-1,-9,0
CCN1Cc2nnn(Cc3ccccc3)c2-c2cc(N3CCCC3)ccc2S1(=O)=O,6,.,.,.,.
Cc1ccc(NC(=O)c2ccncc2)cc1S(=O)(=O)N(C)C,2,i,-7,-10,0
COc1ccc(C2C(C(=O)c3ccco3)=C(O)C(=O)N2CCc2ccccc2)cc1OC (stereo not given),8,+,-1,-4,-10
COC(=O)C1=C(C)N(C)C(C)=C(C(=O)OC)C1c1ccsc1,-5,i,12*,-5,1
Cc1ccc(C)c(NC(=S)NC(NC(=O)Cc2ccccc2)C(Cl)(Cl)Cl)c1 (stereo not given),2,i,20*,-8,1
O=C(CNC(=O)c1ccco1)OCc1ccccc1F,2,i,-1,-5,0
COC(=O)[C@@]12CCCCC3=C1N(CCC3)C(=O)[C@H]2CC(=O)NCC12CC3CC(CC(C3)C1)C2,2,.,.,.,.
O=C(/C=C/c1ccc([N+](=O)[O-])s1)N1CCCC1,0,+,-1,2,-3
Cc1nn(-c2ccccc2)c2sc(C(=O)NCC3CCCO3)cc12 (stereo not given),1,.,.,.,.
COc1ccc(NC(=O)/C(N=Nc2cc(S(=O)(=O)Nc3ccc(OC)cc3)ccc2OC)=C(\C)O)cc1,8,i,11*,6,4
CCC(C(=O)N1CCOCC1)n1nc(C)n2c(cc3cc(C)ccc32)c1=O (stereo not given),-5,i,11*,-8,-1
SMILES,rCAG RNA binder,Myeloid diff MLP,NR3A LBD binder,FAS-TE inh,MPTP inh
CN(C)S(=O)(=O)c1cccc(NC(=O)COC(=O)c2cc(-c3cccc(Br)c3)nc3ccccc23)c1,17,i,22*,38,21
CCCN1C(=O)c2n[nH]c(C(C)C)c2C1c1cccc(C(F)(F)F)c1 (stereo not given),-1,.,.,.,.
CC(C)NC(=O)NC1C2CC3CC(C2)CC1C3 (stereo not given),-1,i,13*,-4,1
Cn1c(SCC(=O)Nc2nccs2)nnc1C1CC1,2,i,1,-1,-2
O=C(C(=O)N1CCN(S(=O)(=O)c2ccccc2)CC1)c1cccc(C(F)(F)F)c1,3,.,.,.,.
COc1ccc(NS(=O)(=O)c2cc([N+](=O)[O-])ccc2N/N=C/c2c(C)[nH]c3ccccc23)cc1,9,+,28*,12,2
CC1CCCN(CCCNC(=O)c2ccc3c(c2)N(Cc2ccc(F)cc2)C(=O)c2ccccc2S3=O)C1 (stereo not given),-4,i,-1,-5,-2
Cc1ccc(C)c(OCCC(=O)Nc2ccccc2C(=O)NC2CC2)c1,-2,i,2,4,-3
CCC(=O)Nc1cccc(-c2cn3cccc(C)c3n2)c1,-3,i,15*,-4,0
Nc1nn(-c2ccccc2)c(N)c1N=Nc1cccc(F)c1,1,?,11*,20,3
CCN1C(=O)C(F)(CC)C(=O)c2ccccc21 (stereo not given),0,i,13*,-9,-1
CC(C)CCNC(=O)C1CCCN(C(=O)c2ccc3c(c2)NC(=O)CS3)C1 (stereo not given),1,.,.,.,.
CCOC(=O)C(Cc1ccccc1)CP(=O)(OC)[C@@H](C)NC(=O)OCc1ccccc1 (stereo not given in full),-1,.,.,.,.
C/C(=N\Nc1ccc([N+](=O)[O-])cc1)c1ccc(N)cc1,11,i,11*,-1,2
O=C(Nc1ccc2c(c1)C(=O)c1ccccc1-2)c1ccccc1,1,i,18*,-4,0
O=C(COC(=O)CNS(=O)(=O)c1cc(C(F)(F)F)ccc1Cl)NC1CC1,3,i,-1,-2,-1
CC(C)[C@@H]1NC(=O)[C@H]2C[C@@]3(c4ccccc4)c4ccccc4N[C@H]3N2C1=O,9,.,.,.,.
COC(=O)C[C@H]1C[C@H]2c3cc(NC(=O)NC4CCCC4)ccc3O[C@H]2[C@@H](CO)O1,0,i,.,-5,-1
Cc1nc2ccc(NS(=O)(=O)c3ccc(F)c(F)c3)cc2s1,6,i,0,-4,6
CSc1ccccc1NC(=O)NCCCl,-2,i,242*,-1,0
Cc1ccc2[nH]c(=O)c(CN(CCCN(C)C)C(=O)Nc3ccc(Cl)cc3)cc2c1,0,i,0,-2,0
COc1ccc(S(=O)(=O)N[C@@H](C)C(=O)OCC(=O)Nc2cc3oc4ccccc4c3cc2OC)cc1,17,i,25*,27,2
Cc1cccc(NC(=O)CSc2nc(-c3ccccc3)c(C#N)c(=O)[nH]2)c1C,33,i,-11,0,0
COc1ccc2nc(N/C(N)=N/C(=S)Nc3c(C)cccc3C)nc(C)c2c1,21,i,24*,13,-1
O=C(CSc1nc2[nH]ncc2c(=O)[nH]1)Nc1ccccc1F,3,i,14*,-9,-1
CCc1ccc(CCC(=O)Nc2ccc(C(=O)O)cc2)o1,5,i,1,-2,0
COc1cc(/C=C/C(=O)OCC(=O)NNC(=O)c2cc(Cl)ccc2OC)ccc1O,14,i,-4,1,0
